Assay [1] is described as follows: qHTS assay for small molecules that induce genotoxicity in human embryonic kidney cells expressing luciferase-tagged ATAD5 (AID 651632). Further: nearly all actives have a fitted effect of over 15% in size. The gist of the method:
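Quantitative HTS in HEK293T expressing luciferase-tagged ATAD5, whose levels rise upon DNA damage. Exposure ran 16 hr at 37C and 5% CO2, with luminescence read 30 min after Amplite addition at room temperature.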

Assay [2] can be described thus: qHTS assay for small molecules that induce genotoxicity in human embryonic kidney cells expressing luciferase-tagged ATAD5 - cell viability (AID 651634; calls by dose curve; further: nearly all actives have a fitted effect of over 25% in size; further: potency means the concentration at half of the fitted maximal effect). A digest of the protocol:
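After 15.5 hr incubation with compound at 37C, 5% CO2, HEK293T ATAD5-luciferase cells received CellTiter-Fluor reagent; fluorescence intensity was quantified following 30 min at 37C.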
A general note: Quantitative high-throughput screening tests each substance at several concentrations.

A short description of assay [3]: qHTS assay for small molecule disruptors of the mitochondrial membrane potential - cell viability (AID 720634; calls by dose curve; further: nearly all actives have a fitted effect of over 20% in size; further: potency means the concentration at half of the fitted maximal effect). The gist of the method:
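ATP-based luminescent viability readout (CellTiter-Glo, 30 min, room temperature) in HepG2 cells multiplexed with the m-MPI membrane potential dye; compound exposure lasted 1 hr at 37 C.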

The nature of assay [4]: qHTS assay for small molecule disruptors of the mitochondrial membrane potential (AID 720635). Further: potency means the concentration at half of the fitted maximal effect. The gist of the method:
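HepG2 cells exposed to compound 1 hr at 37C, then Mito-MPS dye 30 min. Ratio read of aggregate (540/590 nm) versus monomer (490/535 nm) fluorescence.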

Assay [5] in a line: qHTS assay to test for compound auto fluorescence at 590 nm (red) in HepG2 cells (AID 720674). The gist of the method: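 Fluorescence at 590 nm emission following 540 nm excitation was recorded from HepG2 wells one hour after compound transfer, with DMSO-only wells as vehicle and Rose Bengal sodium equivalency as the scale.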
The nature of assay [6]: qHTS assay to test for compound auto fluorescence at 535 nm (green) in HepG2 cells (AID 720675).
The nature of assay [7]: qHTS assay to test for compound auto fluorescence at 590 nm (red) in HEK293 cells (AID 720679). A digest of the protocol:
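HEK293 cells (2,000/well, medium with 10% dialyzed FBS) attached for 4-5 hr at 37C, received 23 nL compound and were incubated overnight at 37C, 5% CO2. Red fluorescence was then read at 540/590nm Ex/Em, referenced to Rose Bengal sodium.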

The nature of assay [8]: qHTS assay to test for compound auto fluorescence at 535 nm (green) in HEK293 cells (AID 720680).
A short description of assay [9]: qHTS assay to test for compound auto fluorescence at 460 nm (blue) in HEK293 cell free culture (AID 720681). The gist of the method: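 Compounds were added to cell-free DMEM with 10% FBS and fluorescence read directly. The blue channel used 405 nm excitation and 460 nm emission, with triamterene as the reference fluorophore.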
Assay [10] can be described thus: qHTS assay to test for compound auto fluorescence at 535 nm (green) in HEK293 cell free culture (AID 720682). A digest of the protocol:
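Green-label autofluorescence (485 nm excitation, 535 nm emission) measured on compound added to cell-free culture medium (DMEM, 10% FBS). Output is expressed relative to fluorescein.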

The nature of assay [11]: qHTS assay to test for compound auto fluorescence at 590 nm (red) in HEK293 cell free culture (AID 720683). A digest of the protocol: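 Cell-free wells of DMEM with 10% FBS received compound, and intrinsic fluorescence was read at excitation/emission 540/590 nm. Values expressed as equivalence to Rose Bengal sodium.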
A short description of assay [12]: qHTS assay to test for compound auto fluorescence at 590 nm (red) in HepG2 cell free culture (AID 720684). A digest of the protocol: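 Auto fluorescence equivalency versus Rose Bengal sodium, red channel Ex/Em 540/590 nm; compounds in cell-free MEM/10% FBS; DMSO vehicle control.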
A short description of assay [13]: qHTS assay to test for compound auto fluorescence at 460 nm (blue) in HepG2 cell free culture (AID 720685). The gist of the method: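 Cell-free plates of MEM plus 10% FBS received 23 nL compound or DMSO vehicle; blue-channel (405/460 nm) intensity scored against triamterene as reference fluorophore.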
Assay [14] can be described thus: qHTS assay to test for compound auto fluorescence at 535 nm (green) in HepG2 cell free culture (AID 720686).
Assay [15] in a line: qHTS assay to test for compound auto fluorescence at 460 nm (blue) in HepG2 cells (AID 720687). A digest of the protocol: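 HepG2 cells in MEM with 10% FBS, attached overnight at 37 C, were exposed to compound or DMSO for 1 hr at 37 C, 5% CO2. Blue fluorescence was read at 405/460 nm, with triamterene as reference fluorophore.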
Assay [16] addresses Glucocorticoid receptor (Homo sapiens) (UniProt P04150). The assay is described as follows: qHTS assay to identify small molecule agonists of the glucocorticoid receptor (GR) signaling pathway (AID 720691; active means well fitted activation curve with a large enough effect in the signal ratio in the repeat runs, not every such curve was filed as active; inconclusive means weak or mixed curves, or effect the other way; inactive means no such curve, though single readings can be large or run the other way; the % refers to the signal ratio; further: potency means the concentration at half of the fitted maximal effect). The gist of the method: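 Cells: GR-bla HeLa, endogenous GR with stably integrated GRE-beta-lactamase reporter. Treatment 18 h, 37 C, compounds delivered in DMSO. Detection via LiveBLAzer B/G FRET substrate, 2 h RT, fluorescence intensity.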

The target is the same in assay [17]. The assay is described as follows: qHTS assay to identify small molecule antagonists of the glucocorticoid receptor (GR) signaling pathway (AID 720692; active means well fitted inhibition curve with a large enough effect in the signal ratio in the repeat runs, not every such curve was filed as active; inconclusive means weak or mixed curves, or effect the other way; inactive means no such curve, though single readings can be large or run the other way; the % refers to the signal ratio). A digest of the protocol: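 Quantitative HTS in antagonist format: HeLa cells expressing endogenous GR and a stably integrated GRE-bla reporter, stimulated with 5 nM dexamethasone (final) alongside test compounds for 18 h.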

A short description of assay [18]: qHTS assay for small molecule agonists of the p53 signaling pathway - cell viability (AID 651633; calls by dose curve; further: nearly all actives have a fitted effect of over 30% in size; further: potency means the concentration at half of the fitted maximal effect). A digest of the protocol:
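p53RE-bla cells were treated with compound for 16 hours at 37 C. Cytotoxicity was then measured as CellTiter-Glo luminescence after 30 min at room temperature.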

A short description of assay [19]: qHTS assay to test for compound auto fluorescence at 460 nm (blue) in HEK293 cells (AID 720678). A digest of the protocol:
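HEK293 cells (2,000 per well, medium with 10% dialyzed FBS) attached for 4-5 hr at 37C, then received compound and stood overnight at 37C, 5% CO2. Blue fluorescence was read at Ex/Em 405/460 nm and expressed relative to triamterene.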

The structures appear in SMILES notation. Values without a mark were called inactive. Active and inactive are the calls of the source. Unless noted, the call rests on the fitted dose curve; in most records, active means well fitted curve in the direction sought with a large enough effect in the repeat runs; inconclusive means weak or mixed curves; inactive means no such curve, though single readings can be large; an effect the other way counts as inactive or inconclusive.
On the % scale 0 is the no-effect control and ±100 the full control effect.

Sequence of Glucocorticoid receptor (Homo sapiens) (P04150 whole entry, looked up): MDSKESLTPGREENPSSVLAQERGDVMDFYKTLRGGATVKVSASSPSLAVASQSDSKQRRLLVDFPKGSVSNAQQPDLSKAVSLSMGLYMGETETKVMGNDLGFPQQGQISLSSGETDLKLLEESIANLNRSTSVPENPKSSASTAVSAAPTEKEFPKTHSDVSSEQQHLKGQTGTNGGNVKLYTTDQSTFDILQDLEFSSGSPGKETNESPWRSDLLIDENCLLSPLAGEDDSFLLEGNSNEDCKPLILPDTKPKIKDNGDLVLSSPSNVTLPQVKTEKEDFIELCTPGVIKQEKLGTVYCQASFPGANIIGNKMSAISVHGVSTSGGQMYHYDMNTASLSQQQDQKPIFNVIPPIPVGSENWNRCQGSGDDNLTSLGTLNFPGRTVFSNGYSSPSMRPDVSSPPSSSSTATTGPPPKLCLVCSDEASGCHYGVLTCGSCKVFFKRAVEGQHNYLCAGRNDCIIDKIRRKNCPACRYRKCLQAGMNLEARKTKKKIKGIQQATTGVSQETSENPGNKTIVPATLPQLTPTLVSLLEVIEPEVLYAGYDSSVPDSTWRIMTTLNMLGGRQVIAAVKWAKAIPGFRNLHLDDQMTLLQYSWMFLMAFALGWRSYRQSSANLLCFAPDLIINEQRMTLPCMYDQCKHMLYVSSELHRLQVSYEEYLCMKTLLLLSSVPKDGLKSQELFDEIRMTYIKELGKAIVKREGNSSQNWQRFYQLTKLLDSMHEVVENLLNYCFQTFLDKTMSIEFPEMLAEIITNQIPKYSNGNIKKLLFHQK

As to `O=C(Cl)c1ccc([N+](=O)[O-])cc1`, the Potency entry in [1], in assay [2], in [3], in assay [4], in assay [9] and in assay [13] was “inactive” in each case. In addition, the Potency entry in assay [15], in [16] and in assay [17] was “inactive” each time. Moreover, the result in assay [5], in assay [6], in assay [7], in assay [8], in [10] and in [11] was inactive. In addition, the result in assay [12] and in [14] was inactive.
With `NCCCN(CCO)CCO`, the Potency result in assay [1], in [2], in [3], in assay [9], in [13] and in [15] was “inactive” throughout. In addition, the result in [6], in [7], in assay [8], in [10], in assay [11] and in assay [14] was inactive.
Regarding `CCOC(=O)[C@H](CCc1ccccc1)N[C@H]1CCc2ccccc2N(CC(=O)O)C1=O`, the Potency entry in assay [1], in [18], in [2], in assay [3] and in assay [13] was “inactive” in each case. The call in assay [5], in assay [6], in [7], in [8], in assay [10] and in assay [11] was inactive. Moreover, the call in assay [12] and in [14] was inactive.
Take `CN(c1nccc(=O)[nH]1)C1CCN(c2nc3ccccc3n2Cc2ccc(F)cc2)CC1`: the Potency result in assay [1], in [18], in assay [2], in [3], in assay [19] and in [9] was “inactive” throughout. Moreover, the Potency entry in assay [13] was “inactive”. Moreover, the result in assay [6], in assay [7], in assay [8], in assay [10], in assay [11] and in assay [12] was inactive. In assay [14], the result was inactive.
`CCCCOC(=O)/C=C\C(=O)OCCCC`: the Potency entry in assay [1], in assay [18], in assay [2], in assay [3], in assay [9] and in assay [13] was “inactive” throughout. Further, the Potency result in assay [15] and in [16] was “inactive” throughout. The molecule was called inactive in [5], in [6], in assay [7], in [8], in [10] and in assay [11]. In assay [14], the result was inactive.
Regarding `COC(=O)CSc1cc(N=c2sc(=O)n3n2CCCC3)c(F)cc1Cl`, the Potency entry in assay [1], in [18], in assay [2], in [3], in assay [9] and in [13] was “inactive” in each case. The Potency entry in assay [15], in assay [16] and in [17] was “inactive” each time. For the same molecule, the molecule was classed as inactive in assay [6], in [7], in [8], in [10], in assay [11] and in [12]. In addition, the result in [14] was inactive.
On to `O=[N+]([O-])c1cccc(Cl)c1Cl`, for which the Potency entry in [1], in assay [2], in assay [3], in assay [4], in [19] and in assay [9] was “inactive” each time. For the same molecule, the Potency entry in assay [13], in [15] and in assay [16] was “inactive” in each case. Also, the call in assay [5], in assay [6], in assay [7], in assay [8], in [11] and in assay [12] was inactive. Moreover, the call in assay [14] was inactive.
With `Cc1cc(O)ccc1N`, the Potency entry in assay [1], in [2], in assay [19], in assay [9], in assay [13] and in assay [15] was “inactive” in each case. Also, the Potency entry in assay [16] is “inactive”. Also, the molecule was classed as inactive in assay [5], in assay [6], in assay [7], in assay [8], in assay [11] and in [12]. Moreover, in assay [14], the molecule was called inactive.
`NC(N)=NN=C(/C=C/c1ccc([N+](=O)[O-])o1)/C=C/c1ccc([N+](=O)[O-])o1`: the Potency was 2.37 µM (active) in [18]; 10.6 µM (active) in assay [2]; 18.8 µM (active) in assay [3]; 2.66 µM (active) in assay [4]; 6.74 µM [inconclusive] (active) in assay [16]. In addition, the molecule was called inactive in assay [6], in assay [7], in assay [10], in assay [11], in assay [12] and in [14]. Moreover, the Potency entry in [19], in assay [9], in assay [13] and in [15] was “inactive” each time.
For the molecule `CCCCCOC(=O)COc1cc(N2C(=O)C3=C(CCCC3)C2=O)c(F)cc1Cl`, the Potency entry in [1], in assay [2], in assay [3], in [19], in assay [13] and in [15] was “inactive” throughout. Moreover, the Potency result in assay [16] is “inactive”. Further, the result in assay [5], in [6], in assay [7], in assay [8], in assay [10] and in assay [11] was inactive. Further, the call in assay [12] and in [14] was inactive.
For the molecule `CC(C(=O)O)c1ccc(C(=O)c2ccccc2)s1` (stereo not given), the Potency result in [1], in [18] and in [2] was “inactive” in each case. Besides, the fluorescence, relative to Rose Bengal in assay [5] is -0.233% [at 18.6 µM]. Besides, the fluorescence, % of fluorescein control in [6] was -0.0168% [at 18.6 µM]; in [14], 0.146% [at 18.6 µM]. In addition, the fluorescence, % of triamterene in assay [19] is 0.0309% [at 18.6 µM]. For the same molecule, the fluorescence, % of fluorescent control in assay [7] was -0.0493% [at 18.6 µM]; in assay [9] it was -0.0527% [at 18.6 µM]; in assay [11], -0.0875% [at 18.6 µM]; in assay [13], -0.006% [at 18.6 µM]; in [15] it was 0.0098% [at 18.6 µM]. The activity change in assay [10] is -0.0099% [at 18.6 µM]. Further, the fluorescence, % of Rose Bengal in assay [12] is 0.261% [at 18.6 µM].
Consider `CCOC(=O)CC(C)C`, for which the Potency entry in assay [1], in assay [18], in assay [2], in assay [3], in assay [9] and in assay [13] was “inactive” throughout. For the same molecule, the Potency entry in assay [16] was “inactive”. Besides, the molecule was called inactive in [5], in assay [6], in [7], in assay [10], in [11] and in assay [12]. Also, the outcome in [14] was inactive.
Take `CCN(CC)CCNC(C(=O)OCCC(C)C)c1ccccc1` (stereo not given): the Potency result in assay [1], in [2], in assay [3], in assay [19], in [9] and in assay [13] was “inactive” in each case. In addition, the Potency result in [15] and in assay [16] was “inactive” each time. Besides, the outcome in [6], in assay [7], in [8], in assay [10], in assay [11] and in assay [12] was inactive. The call in assay [14] was inactive.

The values are drawn from PubChem BioAssay (Tox21).
